The text below walks through data of PubChem BioAssay (NCATS).

“And” between values parts separate entries of the source, which are not always exact repeats. Equal values may be shown once. Results filed as inconclusive are left out. A structure can be active in one record and inactive in another. The source made the active and inactive calls. The call rests on the fitted dose curve; in most records, active means well fitted curve in the direction sought with a large enough effect; inconclusive means small, poorly fitted or top-dose-only effect, or another doubt; inactive means no such curve, though single readings can be large; an effect the other way counts as inactive or inconclusive.

The nature of experiment [1]: P-glycoprotein substrates identified in KB-8-5-11 adenocarcinoma cell line, qHTS therapeutic library screen (AID 1346987). Further: nearly all actives have a fitted effect of over 65% in size. Further: potency means the concentration at half of the fitted maximal effect. The essentials:
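P-gp-mediated resistance screen: KB-8-5-11 cells treated 72 h with compounds in dose-response. CellTiter-Glo viability.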

Experiment [2] can be described thus: NS1 protein of Zika virus - qHTS assay to identify small molecule inhibitors in human HEK 293 cells (AID 1347053). Further: series mostly up to about 46 µM; nearly all actives have a fitted effect of over 55% in size. The essentials:
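Following 20 h seeding, HEK 293 cells took compound, then 1 h later ZIKV MR766 (MOI = 0.5). Incubation ran 24 h at 37 C before TR-FRET detection of NS1; a drop in signal indicates inhibition.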
(In general: Quantitative high-throughput screening tests each substance at several concentrations.)

Experiment [3] in a line: qHTS of pediatric cancer cell lines to identify multiple opportunities for drug repurposing: Primary screen for SJ-GBM2 cells (AID 1347091). Further: potency means the concentration at half of the fitted maximal effect. The essentials:
(§1)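 Cell viability, CellTiter-Glo luminescence; 500-1,000 cells/well, 8- or 11-point titration, 48 h compound exposure at 37 degrees C, 5% CO2. Controls: DMSO neutral, bortezomib 2.3 µM final as positive.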

Experiment [4] can be described thus: qHTS of pediatric cancer cell lines to identify multiple opportunities for drug repurposing: Primary screen for A673 cells (AID 1347092). Further: nearly all actives have a fitted effect of over 45% in size. Further: potency means the concentration at half of the fitted maximal effect. The essentials: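 Cells are plated, rested 5 h, dosed by pintool, incubated 48 h, then lysed with CellTiter-Glo and read by luminescence. DMSO is the neutral control; bortezomib at 2.3 uM final is the positive control.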
Experiment [5] in a line: qHTS of pediatric cancer cell lines to identify multiple opportunities for drug repurposing: Primary screen for SK-N-MC cells (AID 1347093). Further: potency means the concentration at half of the fitted maximal effect. The method in brief:
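Metabolically active cells were quantified by ATP-dependent luminescence (CellTiter-Glo, 15 min at room temperature) following 48 h treatment. Cells had been plated at 500-1,000 per well and settled for 5 h beforehand.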

Experiment [6] in a line: qHTS of pediatric cancer cell lines to identify multiple opportunities for drug repurposing: Primary screen for BT-37 cells (AID 1347094). Further: potency means the concentration at half of the fitted maximal effect. The method in brief:
(§2)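 Viability was measured as metabolically active cells after 48 hours of treatment, read by CellTiter-Glo luminescence. Compounds were tested at multiple final concentrations, giving concentration-response curves.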

Experiment [7] can be described thus: qHTS of pediatric cancer cell lines to identify multiple opportunities for drug repurposing: Primary screen for SK-N-SH cells (AID 1347098). Further: nearly all actives have a fitted effect of over 65% in size. Further: potency means the concentration at half of the fitted maximal effect. The method in brief: (§3)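 Cells (500-1,000/well) rested 5 h, then received compounds for 48 h; metabolically active cells were measured by CellTiter-Glo luminescence. Final concentrations spanned up to 46 µM (MIPE, 11-point) or 0.59 nM-46 µM (NPC, 8-point) in primary screens, 11-point in follow-ups.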

A short description of experiment [8]: qHTS of pediatric cancer cell lines to identify multiple opportunities for drug repurposing: Primary screen for DAOY cells (AID 1347090). Further: nearly all actives have a fitted effect of over 55% in size. Further: potency means the concentration at half of the fitted maximal effect. The method in brief:
as §1

Experiment [9] in a line: qHTS of pediatric cancer cell lines to identify multiple opportunities for drug repurposing: Primary screen for U-2 OS cells (AID 1347096). Further: nearly all actives have a fitted effect of over 50% in size. Further: potency means the concentration at half of the fitted maximal effect. The method in brief:
as §3

A short description of experiment [10]: qHTS of pediatric cancer cell lines to identify multiple opportunities for drug repurposing: Primary screen for Saos-2 cells (AID 1347097). Further: nearly all actives have a fitted effect of over 40% in size. Further: potency means the concentration at half of the fitted maximal effect. The method in brief:
as §2

A short description of experiment [11]: qHTS of pediatric cancer cell lines to identify multiple opportunities for drug repurposing: Primary screen for NB-EBc1 cells (AID 1347095). Further: potency means the concentration at half of the fitted maximal effect. The method in brief: as §2
The nature of experiment [12]: qHTS of pediatric cancer cell lines to identify multiple opportunities for drug repurposing: Primary screen for TC32 cells (AID 1347089). Further: nearly all actives have a fitted effect of over 60% in size. The essentials: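 Measured quantity: luminescence from CellTiter-Glo, reflecting metabolically active TC32 cells following 48 h of compound. Curves came straight from multi-point titrations, with 8 or 11 points in primary and 11 in confirmatory screening.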

For the compound `CO[C@@H]1C(N(C)C(=O)c2ccccc2)C[C@H]2O[C@]1(C)n1c3ccccc3c3c4c(c5c6ccccc6n2c5c31)C(=O)NC4=O` (stereo partly specified), the Potency in experiment [1] is 7.43 µM (active); in experiment [3], 2.35 µM (active); in experiment [4], 2.96 µM (active); in [5], 1.32 µM (active); in experiment [7], 6.07 µM (active). Further, the Potency result in experiment [2] and in [6] was “inactive” throughout.

With `CC(C)n1c(C=C[C@H](O)C[C@H](O)CC(=O)O)c(-c2ccc(F)cc2)c2ccccc21`, the Potency in [1] is 11.8 µM (active); in [8], 1.87 µM (active); in [3], 9.35 µM (active); in experiment [5], 11.8 µM (active); in experiment [6], 19.3 µM (active); in [9] it was 14.8 µM (active). In addition, the Potency is 1.87 µM (active) in experiment [10] and 6.81 µM (active) in experiment [7]. Moreover, in experiment [2], the Potency entry is “inactive”.

In the case of `CNC(=O)c1c(-c2ccc(F)cc2)oc2cc(N(CCO)S(C)(=O)=O)c(C3CC3)cc12`, the Potency result in experiment [1] and in [2] was “inactive” in each case. Also, the Potency in experiment [8] is 23.5 µM (active); in experiment [4] it was 23.5 µM (active); in experiment [10] it was 16.6 µM (active); in experiment [7], 30.4 µM (active).

For the compound `COc1ccc(-c2cc(=O)c3c(O)cc(O[C@@H]4O[C@H](CO[C@@H]5O[C@@H](C)[C@H](O)[C@@H](O)[C@@H]5O)[C@@H](O)[C@H](O)[C@@H]4O)cc3o2)cc1O`, the Potency result in [1], in experiment [2], in experiment [3], in experiment [6], in [11] and in [9] was “inactive” throughout. The Potency in experiment [4] is 14.8 µM (active); in [5], 7.43 µM (active); in [7], 27.1 µM (active).

Turning to `C=CC[N+]1([C@H]2C[C@H]3[C@@H]4CC[C@H]5C[C@H](O)[C@@H](N6CCOCC6)C[C@]5(C)[C@@H]4CC[C@]3(C)[C@H]2OC(C)=O)CCCC1`, the Potency result in experiment [1], in experiment [2], in experiment [8], in experiment [3], in experiment [5] and in [6] was “inactive” each time. The Potency result in experiment [11], in experiment [10] and in experiment [7] was “inactive” throughout.

In the case of `N#CC(c1ccnc(NCCc2cccnc2)n1)c1nc2ccccc2s1` (stereo unspecified), the Potency result in [1] and in experiment [12] was “inactive” each time. The Potency is 29.6 µM (active) in [8]; 9.35 µM (active) in experiment [3]; 4.69 µM (active) in [4]; 11.8 µM (active) in [5]; 24.3 µM (active) in experiment [6]; 18.7 µM (active) in experiment [10].

In the case of `COc1ccc(-c2nc3ccc(C4=NNC(=O)CC4C)cc3[nH]2)cc1` (stereo unspecified), the Potency result in [1], in [2] and in experiment [9] was “inactive” throughout. The Potency was 21.1 µM (active) in experiment [5], 11.9 µM (active) in experiment [11] and 15.4 µM (active) in experiment [7].

As to `CN1CCC(COc2cnc(-c3cccc(Cn4nc(-c5cccc(C#N)c5)ccc4=O)c3)nc2)CC1`, the Potency entry was “inactive and 16.4 µM (active)” in experiment [1]; 23.5 µM (active) in experiment [8]; 0.0083 µM (active) in experiment [3]; 0.148 µM (active) in experiment [4]; 0.148 µM (active) in [5]; 24.1 µM (active) in [7]. The Potency result in experiment [12], in [6], in experiment [9] and in experiment [10] was “inactive” each time.

Regarding `NC1(C(=O)N[C@@H](CCO)c2ccc(Cl)cc2)CCN(c2ncnc3[nH]ccc23)CC1`, the Potency result in experiment [1] and in experiment [2] was “inactive” in each case. In addition, the Potency in [4] was 18.7 µM (active); in experiment [11], 5.26 µM (active); in [7], 30.4 µM (active).

For the compound `C[C@]12C=CC(=O)C=C1CC[C@@H]1[C@@H]2[C@@H](O)C[C@@]2(C)[C@@H]1CC[C@]2(O)C(=O)CO`, the Potency result in [1], in experiment [2], in experiment [9] and in experiment [10] was “inactive” each time. Moreover, the Potency is 29.6 µM (active) in experiment [5] and 14.8 µM (active) in [11].

Take `O=S(=O)(O)c1ccc2cc(N=Nc3cc(S(=O)(=O)O)c4cccnc4c3O)ccc2c1`: the Potency result in [1], in experiment [2] and in experiment [9] was “inactive” throughout. Also, the Potency in experiment [5] was 18.7 µM (active).

For `CCc1cc(-c2n[nH]c(C)c2-c2ccc3c(c2)OCCO3)c(O)cc1O`, the Potency in [1] was 9.35 µM (active); in experiment [3], 6.62 µM (active); in experiment [4], 7.43 µM (active); in experiment [5], 10.5 µM (active); in [11] it was 4.69 µM (active); in experiment [9], 11.8 µM (active). The results for the Potency in [10] and in [7] were 14.8 µM (active) and 9.61 µM (active), respectively. Also, the Potency result in experiment [2] is “inactive”.

In the case of `CCCCC[C@H](O)C=C[C@H]1[C@H](O)CC(=O)[C@H]1CCCCCCC(=O)O`, the Potency entry in experiment [1], in experiment [2], in experiment [11], in experiment [10] and in [7] was “inactive” throughout.

With `NC(=O)c1ncn([C@@H]2O[C@H](CO)[C@@H](O)[C@@H]2O)n1`, the Potency entry in experiment [1], in experiment [12], in experiment [8], in [3], in experiment [4] and in experiment [6] was “inactive” in each case. Further, the Potency entry in experiment [9], in experiment [10] and in experiment [7] was “inactive” throughout.

`O=C1C(CCC(O)c2ccc(F)cc2)C(c2ccc(O)cc2)N1c1ccc(F)cc1` (stereo unspecified): the Potency result in experiment [1], in experiment [12], in experiment [8], in experiment [3], in experiment [4] and in experiment [5] was “inactive” throughout. The Potency result in experiment [6], in experiment [11], in experiment [9], in [10] and in [7] was “inactive” throughout.

On to `CC1=C(CC(=O)O)c2cc(F)ccc2C1=Cc1ccc(S(C)=O)cc1` (stereo unspecified), for which the Potency entry in [1], in experiment [2], in [3] and in experiment [9] was “inactive” each time. Also, the Potency in experiment [8] is 3.72 µM (active); in experiment [4], 1.48 µM (active); in experiment [11] it was 18.7 µM (active); in [7] it was 19.2 µM (active).
